# Reference: the supplement of paper PMC10981050
# Where “and” joins values, the source holds several entries; their conditions need not be identical. Equal entries are not always repeated. Structures can show the parent of a compound that is named as a salt.
# Columns and labels:
# Experiment in all cases: cell viability relative to vehicle control; higher = less cytotoxic
# Conditions in all cases: 10 µM
# K562 = test system: K562
# Procedure, shortened: (§1)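 After removal of identity-inconsistent compounds, the Selleck bioactive, kinase and epigenetic probe libraries were screened on CRISPR-edited mutant clones and isogenic wild-type clones of four leukaemia lines. Plates were 384-well, each well holding 2000 cells in 50 µL medium and receiving a single 10 µM acoustically dispensed dose. CellTiter-Glo luminescence was read 48 h later, after the supernatant was taken off. Genedata Screener was used to express viability as percent of the on-plate vehicle control.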
# MARIMO = test system: MARIMO
# Procedure, shortened: as §1
# MOLM14 = test system: MOLM14
# Procedure, shortened: as §1
# OCI-AML2 = test system: OCI-AML2
# Procedure, shortened: as §1
Compound,cell viability (K562; SRSF2 genotype: SRSF2 P95H/wt),cell viability (K562; SRSF2 genotype: SRSF2 wt/wt),cell viability (MARIMO; SRSF2 genotype: SRSF2 P95H/wt),cell viability (MARIMO; SRSF2 genotype: SRSF2 wt/wt),cell viability (MOLM14; SRSF2 genotype: SRSF2 P95H/wt),cell viability (MOLM14; SRSF2 genotype: SRSF2 wt/wt),cell viability (OCI-AML2; SRSF2 genotype: P95H/wt),cell viability (OCI-AML2; SRSF2 genotype: wt/wt)
CC(=O)Nc1ccccc1 [Acetanilide (Antifebrin)],104%,101%,106%,106%,96.4%,101%,105%,102%
C#C[C@]1(O)CC[C@H]2[C@@H]3CCc4cc(OC5CCCC5)ccc4[C@H]3CC[C@@]21C [Quinestrol],78.4% and 83.7%,71%,62.4%,57.9%,78.8%,79.2%,49.7%,60.6%
Cc1ccc(NC(=S)NNc2c([N+](=O)[O-])cc(C(F)(F)F)cc2[N+](=O)[O-])cc1Cl,81% and 81.3%,90.4%,87.3%,86.2%,89.3%,84.6%,101%,94.4%
CC(C)(C)c1ccc(S(=O)(=O)NCc2ccc(C(=O)Nc3cccnc3)cc2)cc1,31.8% and 20.2%,26.6%,20.9%,32.5%,9.88%,1.9%,5.52%,5.41%
Nc1ncnc2c1c(I)cn2C1OC(CO)C(O)C1O (configuration not stated) [5-Iodotubercidin],4.74% and 10.8%,6.66%,12.2%,5.58%,0.78%,0.42%,2.92%,13.1%
C=CCc1cccc(/C=N/NC(=O)CN2CCN(Cc3ccccc3)CC2)c1O,70.5% and 67%,65.4%,25.7%,31.6%,12.3%,8.85%,19.2%,19.7%
CC(C)NC[C@@H](C(=O)N1CCN(c2ncnc3c2[C@H](C)C[C@H]3O)CC1)c1ccc(Cl)cc1 [Ipatasertib (GDC-0068)],90.8% and 87.6%,86.3%,80.8%,80%,51.1%,56.6%,72.1%,81.2%
CCS(=O)(=O)N1CCC([C@@H](C)n2c(C)c(C(=O)NCc3c(OC)cc(C)[nH]c3=O)c3ccccc32)CC1,100% and 98.2%,95.7%,99.8%,111%,100%,99%,107%,109%
CCCCC(=O)O[C@H]1CC[C@H]2[C@@H]3CCc4cc(O)ccc4[C@H]3CC[C@]12C [Estradiol valerate],84.7% and 95.4%,94.2%,84.7%,69.3%,69.9%,69.2%,45%,30.4%
CCN(CC)CCOCCOC(=O)C1(c2ccccc2)CCCC1 [Pentoxyverine Citrate],98.4% and 105%,108%,92.9%,104%,96.4%,104%,112%,97%
O=C(NCCCNc1nc(Nc2cccc(NC(=O)N3CCCC3)c2)ncc1I)c1cccs1,62.4% and 86.2%,74.4%,56.6%,56.7%,11.1%,6.15%,12.4%,20.6%
Nc1ccc(S(=O)(=O)Nc2nccs2)cc1 [Sulfathiazole],104% and 98.6%,95.4%,95.8%,107%,103%,102%,96%,105%
CC(=O)[C@@]1(O)CC[C@H]2[C@@H]3C[C@H](C)C4=CC(=O)CC[C@]4(C)[C@H]3CC[C@@]21C [Medroxyprogesterone],97.3% and 90.1%,91.8%,74%,92.8%,103%,100%,103%,104%
O[C@H]1[C@H]2c3cc4c(cc3CN3CCC(=C[C@@H]1O)[C@H]23)OCO4 [Lycorine hydrochloride],18.7% and 26.8%,28.4%,22.9%,21%,20.3%,7.64%,0.76%,2.07%
COC(=O)c1ccc(O)c(C(=O)OC)c1 [Dimetghyl 4-Hydroxyisophthalate],100% and 93.1%,99.4%,95.2%,98.7%,97.3%,100%,90%,96.6%
COC1=C2C[C@@H](C)C[C@H](OC)[C@H](O)[C@@H](C)/C=C(\C)[C@H](OC(N)=O)[C@@H](OC)/C=C\C=C(/C)C(=O)NC(=CC1=O)C2=O [Geldanamycin],15.4% and 22.8%,24.4%,26.4%,19.1%,1.24%,1.11%,1.59%,10.6%
O=C(O)Cc1ccccc1Nc1c(Cl)cccc1Cl [Diclofenac Sodium],94.9% and 97.8%,102%,103%,110%,108%,100%,91.1%,102%
CCOc1cc(C=O)ccc1OC(C)=O [Ethyl vanillin acetate],103% and 99.2%,102%,105%,108%,96.4%,98.5%,98%,108%
Nc1nc(-c2ccco2)c2cnn(Cc3ccccc3F)c2n1 [A2AR antagonist 1],76% and 77.7%,72.9%,73.4%,70.2%,88.9%,98.6%,91.6%,88.5%
